This is an account of results in PubChem BioAssay (EPA / NIEHS).

Read-out in test [1]: Human Leukocyte Antigen - DR isotype (HLADR), HLA-DRA (gene 3122)
Kind of test: BSK_CASM3C_HLADR: BioMAP Diversity Plus: CASM3C Assay for Human Leukocyte Antigen - DR isotype (HLADR) Biomarker Activity (AID 2283043).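 Further: cell-surface HLA-DR protein level quantified by ELISA.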 The settings on record: primary human coronary artery smooth muscle cells; actives raise or lower the signal.

Read-out in test [2]: Macrophage colony-stimulating factor (MCSF), CSF1 (gene 1435)
Kind of test: BSK_CASM3C_MCSF: BioMAP Diversity Plus: CASM3C Assay for Macrophage colony-stimulating factor (MCSF) Biomarker Activity (AID 2283044).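 Further: M-CSF protein amount quantified by ELISA after 24 h exposure.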 The following applies: primary human coronary artery smooth muscle cells; actives raise or lower the signal.

Read-out in test [3]: Low-density lipoprotein receptor (LDLR), LDLR (gene 3949)
Kind of test: BSK_CASM3C_LDLR: BioMAP Diversity Plus: CASM3C Assay for Low-density lipoprotein receptor (LDLR) Biomarker Activity (AID 2283045).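 Further: LDLR protein level on the cell surface quantified by ELISA.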 The settings on record: primary human coronary artery smooth muscle cells; actives raise or lower the signal.

Read-out in test [4]: Monocyte Chemoattractant Protein-1 (MCP1), CCL2 (gene 6347)
Kind of test: BSK_CASM3C_MCP1: BioMAP Diversity Plus: CASM3C Assay for Monocyte Chemoattractant Protein-1 (MCP1) Biomarker Activity (AID 2283046).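 Further: MCP-1 level quantified by ELISA 24 h after dosing.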 The following applies: primary human coronary artery smooth muscle cells; actives raise or lower the signal.

Test [5] is described as follows: BSK_CASM3C_Proliferation: Cell Proliferation Assessment in the BioMAP Diversity Plus: CASM3C Assay (AID 2283047).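 Further: sulforhodamine B total protein stain as relative cell number at 560 nm; sub-confluent cells exposed 48 h before staining; fitted both ways against DMSO so gain or loss of cell number.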 The following applies: primary human coronary artery smooth muscle cells.
Read-out in test [6]: Monokine induced gamma interferon (MIG), CXCL9 (gene 4283)
The experiment in a line: BSK_CASM3C_MIG: BioMAP Diversity Plus: CASM3C Assay for Monokine induced gamma interferon (MIG) Biomarker Activity (AID 2283048).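 Further: MIG protein level measured by ELISA.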 The settings on record: primary human coronary artery smooth muscle cells; actives raise or lower the signal.

Read-out in test [7]: serum amyloid A (SAA), SAA1 (gene 6288)
The experiment in a line: BSK_CASM3C_SAA: BioMAP Diversity Plus: CASM3C Assay for serum amyloid A (SAA) Biomarker Activity (AID 2283049).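 Further: SAA protein level quantified by ELISA.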 The following applies: primary human coronary artery smooth muscle cells; actives raise or lower the signal.

Test [8] can be described thus: BSK_CASM3C_SRB: Viability Assessment in the BioMAP Diversity Plus: CASM3C Assay (AID 2283050).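 Further: total protein by SRB staining as cytotoxicity measure in parallel cultures; cells exposed to compound for 24 h.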 The following applies: primary human coronary artery smooth muscle cells.
Read-out in test [9]: Thrombomodulin, THBD (gene 7056)
Kind of test: BSK_CASM3C_Thrombomodulin: BioMAP Diversity Plus: CASM3C Assay for Thrombomodulin Biomarker Activity (AID 2283051).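 Further: thrombomodulin protein level measured by ELISA 24 h after dosing.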 The settings on record: primary human coronary artery smooth muscle cells; actives raise or lower the signal.

Read-out in test [10]: Tissue Factor, F3 (gene 2152)
The experiment in a line: BSK_CASM3C_TissueFactor: BioMAP Diversity Plus: CASM3C Assay for Tissue Factor Biomarker Activity (AID 2283052).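 Further: cell surface tissue factor protein level read by ELISA.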 The following applies: primary human coronary artery smooth muscle cells; actives raise or lower the signal.

The source made the active and inactive calls. How the source made its calls: active means hit-call score of the fitted dose curve at least 0.9, where 1 is the maximum; inactive means score below 0.9.

For `Cc1cc(Cl)ccc1N`, the result in [1], in test [2], in test [3], in test [4], in [5] and in [6] was inactive. Also, the outcome in test [7], in [8], in test [9] and in test [10] was inactive.

Consider `CCOP(=O)(OCC)OC(=CCl)c1ccc(Cl)cc1Cl`, for which the AC50 was 33.4 µM (active) in test [1]; 31.7 µM (active) in test [2]; 28.3 µM (active) in [3]; 28 µM (active) in [4]; 28.5 µM (active) in test [5]; 29.6 µM (active) in [7]. The AC50 in test [8] was 29.5 µM (active); in [10], 24.9 µM (active). For the same compound, the result in test [6] and in test [9] was inactive.

Take `Cc1cccc(OP(=O)(Oc2cccc(C)c2)Oc2cccc(C)c2)c1`: the outcome in test [1], in [3], in test [5], in test [6], in test [7] and in test [8] was inactive. Further, the result in test [9] and in [10] was inactive. The AC50 is 0.139 µM (active) in [2] and 0.075 µM (active) in test [4].

Regarding `[Cl][Sn]([c]1ccccc1)([c]1ccccc1)[c]1ccccc1`, the half-maximal activity concentration (AC50) was 0.261 µM (active) in test [1]; 0.718 µM (active) in test [2]; 0.343 µM (active) in test [3]; 0.599 µM (active) in test [4]; 0.134 µM (active) in [5]; 0.524 µM (active) in test [6]. Also, the AC50 in [7] is 0.522 µM (active); in [8], 0.688 µM (active); in [9], 1.07 µM (active); in test [10], 1.37 µM (active).

On to `CCCCN(CCCC)C(=S)[S-].CCCCN(CCCC)C(=S)[S-].[Ni+2]`, for which the result in test [1], in [2], in [3], in test [4], in test [5] and in test [6] was inactive. In addition, the outcome in test [7], in [8], in test [9] and in test [10] was inactive.

With `O=C(N[C@H]1CN2CCC1CC2)c1ccc2c(c1)OCCO2`, the result in [1], in test [2], in test [3], in [4], in [5] and in test [6] was inactive. The result in [7], in test [8], in test [9] and in test [10] was inactive.

On to `Oc1c(Br)cc(Br)cc1Br`, for which the outcome in test [1], in test [2], in [3], in test [4], in [5] and in test [6] was inactive. The outcome in test [7], in [8], in test [9] and in test [10] was inactive.

For `CCN(CC)C(=O)C(Cl)=C(C)OP(=O)(OC)OC`, the result in test [1], in test [2], in test [3], in test [4], in [5] and in test [6] was inactive. The result in test [7], in [8], in test [9] and in [10] was inactive.

Regarding `CCC(C)(C#N)N=NC(C)(C#N)CC` (centres undefined), the outcome in [1], in test [3], in [4], in test [5], in test [6] and in test [7] was inactive. The outcome in [8], in [9] and in test [10] was inactive. In [2], the AC50 is 0.016 µM (active).

On to `Oc1ccc(Cc2ccc(O)cc2)cc1`, for which the result in test [1], in test [2], in [3], in [4], in test [5] and in test [6] was inactive. Besides, the result in test [7], in test [8], in test [9] and in [10] was inactive.

In the case of `Cc1ccc2nc3sc(=O)sc3nc2c1`, the outcome in [1], in test [2], in test [3], in [4], in test [5] and in test [6] was inactive. Besides, the outcome in test [7], in test [8], in test [9] and in test [10] was inactive.

In the case of `CCOC(=O)CC(=O)CCl`, the AC50 in test [1] was 8.67 µM (active); in [2], 20 µM (active); in [5], 26.3 µM (active); in [6], 31.6 µM (active); in test [8], 25.7 µM (active); in test [10], 14 µM (active). Also, the result in test [3], in test [4], in test [7] and in [9] was inactive.

As for `C#CCOC(=O)/C=C(C)/C=C/CC(C)CCCC(C)C` (centres undefined), the figures for the AC50 in test [1] and in [10] were 3.97 µM (active) and 4.03 µM (active), respectively. Further, the result in test [2], in test [3], in test [4], in test [5], in test [6] and in test [7] was inactive. Also, the outcome in [8] and in test [9] was inactive.

Turning to `CCOC(=O)C(SP(=S)(OC)OC)c1ccccc1` (centres undefined), the AC50 in test [1] is 20 µM (active); in [2], 20 µM (active); in test [5], 20 µM (active); in test [9], 20 µM (active); in test [10] it was 3.97 µM (active). For the same compound, the outcome in test [3], in test [4], in [6], in [7] and in test [8] was inactive.

Regarding `NC(=O)CCl`, in test [1], the AC50 was 20 µM (active). Further, the result in [2], in test [3], in test [4], in test [5], in [6] and in [7] was inactive. In addition, the result in test [8], in [9] and in test [10] was inactive.

On to `COCC(=O)N(c1c(C)cccc1C)[C@H](C)C(=O)OC`, for which the outcome in test [1], in test [2], in test [3], in test [4], in [5] and in test [6] was inactive. Also, the outcome in test [7], in [8], in test [9] and in test [10] was inactive.

Consider `Cc1cc(C)cc(C)c1`, for which the outcome in test [1], in test [2], in test [3], in [4], in [5] and in [6] was inactive. Also, the outcome in test [7], in test [8], in test [9] and in test [10] was inactive.

Take `CC(C)(C)c1ccccc1O`: the outcome in test [1], in test [2], in test [3], in test [4], in test [5] and in test [6] was inactive. The result in test [7], in [8], in test [9] and in test [10] was inactive.

Regarding `CC(C)=CC1C(C(=O)OCc2cccc(Oc3ccccc3)c2)C1(C)C` (centres undefined), the AC50 in test [1] is 20 µM (active); in test [9] it was 10.4 µM (active); in [10], 9.79 µM (active). The outcome in test [2], in [3], in test [4], in test [5], in test [6] and in [7] was inactive. Further, the outcome in test [8] was inactive.

As for `CCOP(=O)(OCC)SCCSCC`, the outcome in [1], in [2], in test [3], in test [4], in [5] and in [6] was inactive. The outcome in [7], in test [8], in test [9] and in [10] was inactive.

For `Oc1c(Cl)cc(Cl)cc1Cl`, the outcome in test [1], in test [2], in [3], in test [4], in [5] and in test [6] was inactive. Besides, the outcome in test [7], in test [8], in test [9] and in [10] was inactive.

Regarding `CC(C)(C)c1cc([N+](=O)[O-])cc(C(C)(C)C)c1O`, the outcome in test [1], in test [2], in [3], in [4], in test [5] and in [6] was inactive. Also, the outcome in test [7], in test [8], in test [9] and in test [10] was inactive.

Consider `CC(C=O)Cc1ccc2c(c1)OCO2` (centres undefined), for which the result in test [1], in test [2], in test [3], in test [4], in test [5] and in test [6] was inactive. Also, the result in test [7], in test [8], in [9] and in test [10] was inactive.

Turning to `COc1ccccc1N`, the outcome in [1], in [2], in test [3], in [4], in [5] and in [6] was inactive. The outcome in test [7], in [8], in test [9] and in [10] was inactive.

As for `CCCCCCCCCCCCN(C)C`, the outcome in test [1], in test [2], in test [4], in [5], in [6] and in test [7] was inactive. Also, the outcome in test [8], in test [9] and in [10] was inactive. The AC50 in test [3] is 26.7 µM (active).

As to `C=CC(Cl)CCl` (centres undefined), the outcome in [1], in test [2], in test [3], in [5], in [6] and in test [7] was inactive. The result in [8], in [9] and in [10] was inactive. For the same compound, the AC50 in test [4] is 0.0777 µM (active).

As to `Oc1cc(Cl)c(Cl)cc1Cl`, the result in [1], in [2], in test [3], in test [4], in [6] and in test [7] was inactive. Further, the result in test [8] and in [10] was inactive. Moreover, the AC50 in test [5] is 30.8 µM (active).

`OC(Cc1ccccc1Cl)(Cn1cncn1)C1(Cl)CC1` (centres undefined): the outcome in test [1], in [2], in [3], in test [4], in test [5] and in [6] was inactive. The outcome in test [7], in test [8], in [9] and in test [10] was inactive.

The term AC50 denotes the concentration giving half of the maximal activity seen.
